# NS1 inh: qHTS Assay for Inhibitors of Influenza NS1 Protein Function | Potency, µM (titrated, usually from 46.1 µM), without a hit: top-dose activity, positive = more growth | 270,000 tested, 0.4% active; calls by dose curve; further: potency means the concentration at half of the fitted maximal effect; actives are rising curves; nearly all actives have a fitted effect of over 50% in size
#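 Recovery from NS1-induced slow growth read by OD600 in budding yeast switched to galactose assay medium (pH 6.0, -URA) at 1:100 dilution. Compound 23 nl per well; the matching strain lacking NS1 serves as control.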
# Pf growth 48h: Primary qHTS for delayed death inhibitors of the malarial parasite plastid, 48 hour incubation. 310,000 tested, 5.9% active. P. falciparum luciferase growth in erythrocytes, 48 h. Potency, µM (titrated, usually from 28.7 µM), inactives show at the top dose activity change, negative = inhibition, actives largely listed as inhibitors; further: potency means the concentration at half of the fitted maximal effect; on the % scale 0 is the no-effect control and ±100 the full control effect
#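 Compounds are pin-transferred into medium, infected erythrocytes (2% hematocrit, 0.1% parasitemia final) are added, and plates sit one parasite generation at 37 C in 5% CO2. Detection reagent is then added and luminescence measured.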
# Pf growth 96h: Primary qHTS for delayed death inhibitors of the malarial parasite plastid, 96 hour incubation. P. falciparum luciferase reporter growth, 96 h. Potency, µM (highest dose often 28.7 µM), for inactives: top-dose activity change, negative = inhibition, hits mostly inhibitors. 320,000 tested, 6.9% active. AID 504834, 2011; further: potency means the concentration at half of the fitted maximal effect; on the % scale 0 is the no-effect control and ±100 the full control effect
#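 Cell-based qHTS: luciferase-tagged P. falciparum in erythrocytes (2% hematocrit, 0.05% parasitemia final) incubated with compounds for 96 hours, 37 C, 5% CO2; luciferase detection reagent then added and luminescence measured.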
# Cycloheximide cs: Cycloheximide Counterscreen for Small Molecule Inhibitors of Shiga Toxin. 300,000 tested, 12% active. cell reporter, cycloheximide protein synthesis inhibition counterscreen. AID 2314, 2010. max response, %; in the data active means max response mostly above about 13%, no sharp cut-off; inactive means mostly below about 14%; further: read at 38.3 µM for the half of the compounds with a filed dose; 0% is about no effect
# Shiga toxin inh: A qHTS for Small Molecule Inhibitors of Shiga Toxin | inhibition, % at 38.7 µM | 290,000 tested, 9.2% active | Vero cells, Shiga toxin protein synthesis inhibition reporter; in the data active means inhibition mostly above about 28%, no sharp cut-off; inactive means mostly below about 43%; further: 0% is about no effect
# Starred values were filed as active, the others as inactive; ? = inconclusive; / = no result shown; [ ] = remark or other dose. Most compounds without a hit are left out; they make up all but 21% or so of the library. Unless noted, the call rests on the fitted dose curve; in most records, active means well fitted inhibition curve with a large enough effect; inconclusive means small, poorly fitted or top-dose-only effect, or another doubt; inactive means no such curve, though single readings can be large or run the other way.
SMILES,NS1 inh,Pf growth 48h,Pf growth 96h,Cycloheximide cs,Shiga toxin inh
COC(=O)Cc1ccc(NC(=S)NN2CCOCC2)cc1,-5%,4%,?,-1,5
CCOc1cc(C(=O)NC2=NCCS2)cc(OCC)c1OCC,/,1%,33%,22,25
CCN(CC)CCNC(=O)c1ccc2c(=O)n(CCc3ccccc3)c(=O)[nH]c2c1,-1%,-4%,-24%,10,42
Clc1ccc(-c2nc3ccccc3n2OCc2ccccc2)cc1,-3%,?,?,-2,-4
COc1ccc(NC(=O)NNC(=O)COc2ccc3ccccc3c2)cc1OC,-2%,16%,15%,0,-6
CCN(CC)c1ccc(NC(=O)COc2ccccc2C#N)cc1S(=O)(=O)Nc1ccccc1OC,5%,1.7µM*,9.3µM*,-3,17
CCOC(=O)c1c(NC(C)=O)sc2c(O)c(CN3CCN(CC)CC3)ccc12,13%,10µM*,-17%,-2,-16
COc1ccc(C(=O)/C=C/c2ccc(F)cc2)c(OC(=O)c2ccc([N+](=O)[O-])cc2)c1,-1%,0%,-30%,23*,21
FC(F)Oc1ccc(-n2cc(-c3ccc(Cl)cc3)[n+]3c2CCCCC3)cc1,-2%,1.5µM*,?,-1,-12
COc1cc(/C=N/NC(=O)C(=O)/C=C2\NC3(CCCC3)Cc3ccccc32)ccc1O,5%,?,?,-3,-7
CCc1noc(C)c1C(=O)Nc1nc(-c2ccc(OC)c(OC)c2)cs1,/,?,10µM*,/,/
Cn1cc(C(=O)N/N=C/c2c(O)ccc3ccccc23)ccc1=O,/,2.6µM*,28%,-1,8
Nc1nc(SCc2ccccc2)c2ncn(Cc3ccccc3)c2n1,-7%,/,/,/,/
O=C1C(=O)N(CCN2CCOCC2)C(c2ccccn2)/C1=C(/O)c1ccccc1 (configuration not stated),5%,18%,3%,30*,109*
COc1ccc(NC(=O)C2CC(c3cc(OC)c(OC)c(OC)c3)=NO2)cc1OC (configuration not stated),-7%,/,?,-5,-16
CCN1CCN(C(=O)c2cc(S(=O)(=O)N3CCCCC3)ccc2Cl)CC1,5%,40%,10µM*,-3,-2
CC1(C)Cc2c(cnn2-c2ccc(F)cc2)C(NC(=O)C2=NNC(=O)CC2)C1 (configuration not stated),2%,-14%,15%,29*,39*
NC(=O)CSc1nnc2sc3ccccc3n12,7%,-1%,3%,-2,-38
Cc1c(C(=O)N2CCOCC2)c(S(=O)(=O)Nc2ccc(C(C)C)cc2)c(C)n1C,-7%,-17%,10µM*,-4,-3
COc1ccc(NS(=O)(=O)c2ccc3c(c2)NC(=O)CO3)c(OC)c1,4%,19%,-1%,11,-6
CCOc1ccc(Oc2ccc(C(F)(F)F)cc2NC(=O)C2=COCCO2)cc1,/,15µM*,?,/,/
CCn1c2ccccc2c2cc(N=C3SC(CC(=O)Nc4ccccc4)C(=O)N3C)ccc21 (configuration not stated),8%,?,?,-2,-3
CC1CC(C)CN(C(=O)C2CCN(S(=O)(=O)c3ccc4c(c3)CC(C)N4C(=O)C3CC3)CC2)C1 (configuration not stated),5%,?,43%,-2,-3
CCC(C)N(C(=O)CSc1nc(-c2ccccc2)cs1)C1CCS(=O)(=O)C1 (configuration not stated),12%,/,?,3,3
O=C(CNCc1ccccc1)Nc1ccc(F)cc1,-1%,30%,17%,35*,14
SMILES,NS1 inh,Pf growth 48h,Pf growth 96h,Cycloheximide cs,Shiga toxin inh
COc1cccc2[nH]c3c(N4CCCCC4)ncnc3c12,-12%,?,23%,45*,67
CCC(CO)(CO)N(CC(=O)Nc1ccc(OC)cc1)CC(=O)Nc1ccc(OC)cc1,0%,-10%,0%,4,-19
CCn1ncc(-c2csc(N)n2)c1C,/,96%,?,26*,31
N/N=C(\c1ccccc1)C12CN3CN(CN(C3)C1)C2,34%,32%,6%,5,-8
C[C@H](NC(=O)c1nc[nH]c1C(=O)NC1CCN(C(=O)OC(C)(C)C)CC1)C(=O)OC(C)(C)C,1%,-10%,?,3,-9
CC(=O)Oc1ccc(N(C(C)=O)S(=O)(=O)c2ccc(C)cc2C)c2ccccc12,5%,8.3µM*,2.6µM*,-1,-6
COC(=O)c1cc(-c2ccc(Cl)cc2Cl)n[nH]1,/,9%,192%,29*,63*
Cn1c(=O)n(C)c2cc(S(=O)(=O)Nc3cc(Cl)ccc3O)ccc21,-31%,?,19%,1,10
CC1=[N+](C)c2ccc3ccccc3c2C1(C)C,8%,?,12µM*,12,11
CCC(CC)C(=O)Nc1ccc(Sc2ccc([N+](=O)[O-])cc2)cc1,-3%,7.4µM*,?,6,-4
Cc1ccc(NC(=O)CSCc2n[nH]c(=O)[nH]2)c(Br)c1,1%,7%,12%,0,-14
CCOC(=O)C(NC(=O)c1ccccc1Cl)(Nc1ccc(C)c(C)c1)C(F)(F)F (configuration not stated),4%,?,2%,7,24
CC(C)C(C)NC(=O)COn1nnc2ccc(S(=O)(=O)N3CCOCC3)cc21 (configuration not stated),/,-6%,?,/,/
Cc1ccc(C(=O)N2CCOCC2)cc1S(=O)(=O)N1CCOCC1,18%,29%,?,-3,-5
COc1ccc(S(=O)(=O)CCC(=O)Nc2cccc(OC)c2)cc1,/,30%,?,6,12
CCCNc1c(NS(=O)(=O)c2ccc(C3CCCCC3)cc2)c(=O)oc2ccccc12,5%,6%,?,1,0
Brc1ccc(-c2cnc3n2CCCC3)cc1,0%,?,-7%[5.75 µM],1,39
CCOc1ccc(C(=O)Nc2cnn(Cc3ccc(Cl)c(Cl)c3)c2)cc1,-3%,-3%,?,-1,6
CCCC(=O)C1=C(O)C(C(=O)OC)C(C)(C)CC1=Nc1ccc(C)cc1 (configuration not stated),-3%,5.2µM*,19%,1,-2
O=C(O)COc1ccccc1/C=N/NC(=O)CSc1nc2ccccc2c(=O)n1-c1ccccc1,3%,-3%,7%,-2,-3
Cc1nc2nc(CCNS(=O)(=O)c3ccc(Cl)cc3)cn2nc1C,-3%,17%,39%,11,-2
c1ccc(-c2cnnn2-c2ccccc2)cc1,0%,24%,0.83µM*,-2,-3
CCCCN(C(=O)CCC(=O)Nc1cc(C)on1)C(C(=O)NC1CCCC1)c1ccccc1OCC (configuration not stated),9%,15µM*,16%,4,10
CC[C@H](C)Cc1cn([C@@H](CCCN=C(NC(=O)OC(C)(C)C)NC(=O)OC(C)(C)C)C(=O)NCCCCCCCCCCC(=O)N2CCN(C(=O)OC(C)(C)C)CC2)nn1,/,1µM*,1.5µM*,/,/
Cc1ccc(C(=O)N/C(=C\c2cccs2)C(=O)NC2CCCCC2)cc1,-14%,/,4.1µM*,-1,-6
CNC(=S)N(CCc1c(C)[nH]c2ccc(C)cc12)Cc1cccnc1,5%,-11%,?,1,13
O=C(O)c1ccc(N/N=C2/CCCc3ccccc32)cc1,-7%,68%,63%,33*,59*

# Source: PubChem BioAssay
